Source: PubChem BioAssay (NCATS)
Inconclusive results are not listed. Where a call stands in place of a potency, no number is given. Active and inactive are the calls of the source. Calls come from the whole dose curve; as a rule, active = well fitted inhibition curve with a large enough effect; inconclusive = small, poorly fitted or top-dose-only effect; inactive = no such curve, though single readings can be large or run the other way.

target: Rap guanine nucleotide exchange factor 4 (Homo sapiens) (UniProt Q8WZA2); assay: Confirmatory qHTS for antagonist of cAMP-regulated guanine nucleotide exchange factor 4 (EPAC2) (AID 1645885); details: EPAC2 Rap1B-BODIPY-GDP exchange fluorescence, biochemical; series mostly up to 12.7 µM; note: nearly all actives have a fitted effect of over 25% in size
Sequence (Q8WZA2 whole entry, looked up): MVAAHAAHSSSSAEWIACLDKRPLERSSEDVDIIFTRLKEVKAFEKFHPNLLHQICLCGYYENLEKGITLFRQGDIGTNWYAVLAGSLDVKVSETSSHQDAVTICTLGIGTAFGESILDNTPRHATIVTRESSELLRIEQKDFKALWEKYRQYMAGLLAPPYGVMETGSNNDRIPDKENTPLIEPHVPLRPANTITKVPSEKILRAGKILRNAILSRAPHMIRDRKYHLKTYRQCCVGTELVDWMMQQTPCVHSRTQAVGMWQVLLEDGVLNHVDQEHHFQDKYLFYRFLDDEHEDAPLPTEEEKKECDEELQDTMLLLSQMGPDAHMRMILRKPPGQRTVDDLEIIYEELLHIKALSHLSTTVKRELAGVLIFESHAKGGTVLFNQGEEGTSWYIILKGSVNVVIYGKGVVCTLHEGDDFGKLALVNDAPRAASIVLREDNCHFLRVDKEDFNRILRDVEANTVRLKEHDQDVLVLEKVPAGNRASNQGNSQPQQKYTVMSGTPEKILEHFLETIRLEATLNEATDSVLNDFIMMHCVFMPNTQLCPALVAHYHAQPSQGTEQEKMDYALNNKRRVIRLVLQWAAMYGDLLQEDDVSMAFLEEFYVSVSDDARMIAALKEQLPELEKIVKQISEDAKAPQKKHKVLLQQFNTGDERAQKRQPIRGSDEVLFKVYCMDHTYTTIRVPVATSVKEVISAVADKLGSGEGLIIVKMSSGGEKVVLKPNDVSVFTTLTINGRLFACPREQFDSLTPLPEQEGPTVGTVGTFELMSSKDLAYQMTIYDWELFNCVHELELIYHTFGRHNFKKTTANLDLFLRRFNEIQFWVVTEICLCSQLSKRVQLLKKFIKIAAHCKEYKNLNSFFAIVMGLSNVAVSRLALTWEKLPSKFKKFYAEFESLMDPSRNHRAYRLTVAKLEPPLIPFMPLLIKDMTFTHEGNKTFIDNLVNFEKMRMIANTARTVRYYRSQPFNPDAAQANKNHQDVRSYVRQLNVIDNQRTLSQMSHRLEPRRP
Potency is the fitted concentration of half-maximal effect.

With COc1ccc(NC(=O)Cn2c(SCc3cc(C)ccc3C)nc3ccncc32)c(OC)c1OC as the compound, how does the outcome read?
The outcome was “inactive [at 12.7 µM]”.

CCC(C(=O)Nc1cc(OC)ccc1OC)n1nc(-c2ccccc2)c2c(c1=O)CCCC2 (centres undefined) was tested. Which Potency did it give?
The Potency was “inactive”.

How did the Potency turn out when COc1ccc(C(C[N+](=O)[O-])c2c(C)cc3ccccn23)c(OC)c1 (centres undefined) was run?
Its Potency is “inactive”.

How did the Potency turn out when COCC(=O)Oc1c(Sc2ccc(C)cc2)c(C)nn1C(C)(C)C was run?
The Potency was “inactive”.

Which Potency does the source give for COc1ccc(C(=O)NC2CCCc3ccccc32)c(OC)c1OC (centres undefined) here?
The Potency was “inactive”.

For CN(CC(=O)O)c1ccc(/C=C/c2ccnc3ccccc23)cc1, which Potency is on record?
Its Potency is 55.5 µM (active).

CCOC(=O)c1c(C)[nH]c(CCC(=O)NCc2cccc(OC)c2)c1C was tested. Which Potency did it give?
Its Potency is “inactive”.

How did the Potency turn out when O=C(COC(=O)/C=C/c1cccc(C(F)(F)F)c1)NC(=O)NC1CCCC1 was run?
The Potency was “inactive”.

With COc1ccc(OC)c2c(/C=C/c3c(C)[nH]c4ccccc34)ccnc12 as the compound, how does the Potency read?
Its Potency is “inactive”.

With CCCCN(Cc1ccc(C(=O)N[C@H](C(=O)O)C(C)C)cc1)C(=O)C(c1ccccc1)c1ccccc1 as the compound, how does the Potency read?
The Potency was “inactive”.

Which Potency does the source give for CN(C)c1ccc(/C=C/C=C/c2ccnc3ccccc23)cc1 here?
Its Potency is “inactive”.

Which Potency does the source give for COc1ccc(-c2[nH]c(-c3ccc(SC)cc3)nc2SCC(=O)Nc2nccs2)cc1 here?
The Potency was “inactive”.

How did the Potency turn out when O=C(Nc1ccccn1)c1cccc(S(=O)(=O)N2CCc3ccccc3C2)c1 was run?
The Potency was “inactive”.

COc1cc(/C=N/NC(=O)c2ccccc2)ccc1O was tested. Which Potency did it give?
Its Potency is “inactive”.

How did the Potency turn out when C1=Cc2ccccc2/C1=C\c1ccc2c(c1)OCO2 was run?
The Potency was “inactive”.

How did the Potency turn out when COc1ccccc1CNC(=O)CSc1ccc(-c2cccs2)nn1 was run?
The Potency was “inactive”.

For COc1ccc(-c2nc3cc(C)ccc3cc2CN(C(=O)c2cccs2)C2CC2)cc1OC, which Potency is on record?
Its Potency is 49.4 µM (active).

How did the Potency turn out when COc1ccccc1NC(=O)Nc1nc(CC(=O)Nc2ccc(N(C)C)cc2)cs1 was run?
The Potency was “inactive”.

For Cc1ccc2nc(N3C(=O)C(O)=C(C(=O)c4ccc(C)o4)C3c3cccc(O)c3)sc2c1 (centres undefined), which Potency is on record?
Its Potency is “inactive”.

With Cc1nc(C)n(CC(=O)NCC2Cc3cc(-c4cccc(OC(F)(F)F)c4)ccc3O2)n1 (centres undefined) as the compound, how does the Potency read?
Its Potency is 44.1 µM (active).

With Cc1ccc(C2CC(=O)Oc3cc(C)cc(C)c32)cc1 (centres undefined) as the compound, how does the Potency read?
Its Potency is “inactive”.

Which Potency does the source give for CCCCN(C(=O)CSc1n[nH]c(-c2ccc(C)cc2)n1)c1c(N)n(CCCC)c(=O)[nH]c1=O here?
The Potency was “inactive”.

O=C1C[C@H]2C=CCc3cccc(c32)CN1Cc1ccc(Cl)cc1 was tested. Which Potency did it give?
The Potency was 44.1 µM (active).

NC(=O)C1CCN(C(=O)Nc2csc3ccccc23)CC1 was tested. Which Potency did it give?
Its Potency is 12 µM (active).

How did the Potency turn out when O=C(C[n+]1cccc2cc(Cl)ccc21)c1ccc(Br)cc1 was run?
Its Potency is “inactive”.

Which Potency does the source give for CCN(CCn1cccn1)Cc1c(C(=O)N2CCCCCCC2)nc2ccc(Cl)cn12 here?
Its Potency is “inactive”.

For CSCCC(NC(=O)c1ccc(Cl)cc1)C(=O)OCC(=O)N1CCCC1=O (centres undefined), which Potency is on record?
Its Potency is “inactive”.

With COc1ccccc1N1CCN(c2ccc3c(c2)S(=O)(=O)c2cccc(C(=O)NCC4CC4)c2C3=O)CC1 as the compound, how does the Potency read?
The Potency was “inactive”.

Which Potency does the source give for CC/C(=C/c1ccccc1OC)c1cc(-c2ccccc2)cc2oc3ccccc3c12 here?
Its Potency is “inactive”.

With Cc1cccc(Nc2c([N+](=O)[O-])c(=O)oc3ccccc23)c1 as the compound, how does the Potency read?
Its Potency is “inactive”.

How did the Potency turn out when Cc1ccc(S(=O)(=O)N2[C@@H](CO)CO[C@H]2CC(=O)c2ccc(F)cc2)cc1 was run?
Its Potency is “inactive”.

How did the Potency turn out when CC(C)CC1C(=O)N(Cc2cn(CCC3OCCCO3)nn2)CCS(=O)(=O)N1Cc1ccc(-c2ccc(F)cc2)cc1 (centres undefined) was run?
The Potency was “inactive”.

COC(=O)C(Cc1ccc(O)cc1)NC(=O)CCc1nc2ccccc2s1 (centres undefined) was tested. Which Potency did it give?
Its Potency is “inactive”.

Which Potency does the source give for O=C(CCCC(=O)Nc1cccnc1)Nc1cccnc1 here?
Its Potency is “inactive”.

How did the Potency turn out when CCOC(=O)[C@H](CCc1ccccc1)N[C@@H](C)C(=O)N1[C@@H](C(=O)O)C[C@@H]2CCC[C@@H]21 was run?
Its Potency is “inactive”.

How did the Potency turn out when Cc1nc2ccccc2c(=O)n1/N=C/c1ccccc1O was run?
The Potency was “inactive”.

CC[C@H]1c2[nH]c3ccc(C(C)C)cc3c2[C@@H]2CCN3C(=O)CCC[C@H]1[C@H]23 was tested. Which Potency did it give?
The Potency was “inactive”.

How did the Potency turn out when CCCCCCc1ccc(N2C[C@H](Cc3ccccc3)[C@@H](CC(=O)Nc3ccccc3)C2=O)cc1 was run?
The Potency was “inactive”.

CC(C(=O)Nc1ccccc1C(F)(F)F)n1nc(-c2ccccc2)c2c(c1=O)CCCC2 (centres undefined) was tested. Which Potency did it give?
The Potency was “inactive”.
